Shown are actives, neighbours in structure and some others; about 1.3% of the full set was active somewhere.
S1P4 agonist – human S1P4 receptor agonism; O95977; S1P4-expressing cell line, agonist reporter assay; activation, % at 4.98 µM; hit rate 0.35% among 220,000; AID 1509; in the data active means activation above about 11%
S1P3 antag – blocks the human S1P3 receptor. CHO S1P3 NFAT-BLA reporter, FRET fluorescence, antagonist mode. inhibition, % at 4.98 µM. hit rate 0.27% among 170,000;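 active means inhibition above the plate cutoff, the mean inhibition of test wells on that plate plus 3 SD, cut at about 28% in these data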;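 further: cells challenged with S1P at its EC80 of 0.8 µM; blue over green emission ratio from cleaved BLA substrate after 4 h stimulation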
S1P4 antag – blocks the human S1P4 receptor. O95977. S1P4-expressing cells, antagonist mode, reporter read-out. inhibition, % at 4.98 µM. hit rate 0.26% among 220,000; in the data active means inhibition above about 29%
PERK inh – inhibitors of human PERK kinase; Q9NZJ5; CHO PERK-DD fusion, SEAP luminescence translation reporter; inhibition, % at 5.6 µM; hit rate 0.17% among 220,000;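 active means inhibition above the mean inhibition of all tested compounds plus 3 SD, set separately per screening campaign, cut at about 2.9% in these data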;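 further: PERK kinase domain activated by AP20187 dimerizer at 100 nM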
Calpain2 inh – calpain II (pig) inhibition; inhibition, % at 16 µM; purified calpain II, fluorogenic peptide substrate, 30 min; hit rate 0.37% among 220,000;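 active means inhibition above about 50%, limit read from the data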
S1P4 antag cf – confirmation of human S1P4 receptor antagonists. S1P4-expressing cell line, antagonist mode, reporter read-out. hit rate 71% among 520. AID 1524. inhibition, % at 4.98 µM. shares compounds with S1P4 antag; in the data active means inhibition above about 30%
S1P1 antag – counter-screen for S1P4 antagonists: antagonists of human S1P1; shares compounds with S1P4 antag; inhibition, % at 4.98 µM; AID 1564; hit rate 37% among 520; cell-based S1P1 antagonist counterscreen, inhibition; in the data active means inhibition above about 40%;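 further: receptor stimulated with S1P near its EC80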
Target sequence (P21453 whole entry, looked up): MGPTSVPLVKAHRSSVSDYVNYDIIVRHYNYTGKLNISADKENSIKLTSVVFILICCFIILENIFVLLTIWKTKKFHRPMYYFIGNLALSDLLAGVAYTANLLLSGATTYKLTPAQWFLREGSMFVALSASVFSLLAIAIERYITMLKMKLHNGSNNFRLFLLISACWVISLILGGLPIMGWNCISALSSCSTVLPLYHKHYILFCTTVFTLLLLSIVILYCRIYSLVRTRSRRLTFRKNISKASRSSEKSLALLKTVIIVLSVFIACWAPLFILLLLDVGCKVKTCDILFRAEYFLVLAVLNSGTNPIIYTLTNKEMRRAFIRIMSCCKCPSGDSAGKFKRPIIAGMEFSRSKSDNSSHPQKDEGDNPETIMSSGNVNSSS
Numbers stand for hits; . = inactive; / = no result shown.

SMILES	S1P4 agonist	S1P3 antag	S1P4 antag	PERK inh	Calpain2 inh	S1P4 antag cf	S1P1 antag
N/C(=N\OC(=O)Cc1ccc(-c2ccccc2)cc1)c1ccccn1	.	/	.	.	.	/	/
CCC1NC(=S)NC(C)=C1C(=O)c1ccccc1 (stereo not drawn)	.	.	.	.	.	/	/
CS(=O)(=O)c1nc(-c2ccc(F)cc2)cc(C(F)(F)F)n1	.	.	70.1	.	.	116.9	.
Cc1cc(C)cc(NC(=O)c2ccc([N+](=O)[O-])o2)c1	.	.	63	.	.	89	.
CCOC(=O)C1CCN(c2ncnc3c2[nH]c2cccc(OC)c23)CC1	.	.	56	.	.	.	.
Cc1ccc(Nc2cc(C)nn2-c2nc(C)cc(C)n2)cc1	.	.	.	.	.	/	/
CC(C)(C)c1ccc(C(O)CCCN2CCC(C(O)(c3ccccc3)c3ccccc3)CC2)cc1 (stereo not drawn)	.	.	32.6	.	.	.	.
CC[C@@H](C)C(NC(=O)OC(C)(C)C)c1cn([C@@H](Cc2cc3ccccc3[nH]2)C(=O)N2CCN(C(=O)OC(C)(C)C)CC2)nn1 (stereo partly drawn)	.	.	.	.	.	/	/
COc1ccccc1C1CCN(C(=O)c2ccco2)CC1	.	.	.	.	.	/	/
COc1ccc(-c2csc(NC3OC(=O)c4c3ccc(OC)c4OC)n2)cc1OC (stereo not drawn)	.	.	32	.	.	58	44
N#C/C(=C\c1ccccn1)c1nc2ccccc2s1	.	.	74.2	.	.	35.6	43.0
Cc1ccc(NC(=O)c2ccc([N+](=O)[O-])o2)cc1S(=O)(=O)N1CCOCC1	.	.	67.9	.	.	88.0	42.2
CCC(=O)Nc1cc(SCCO)cc([N+](=O)[O-])c1	.	/	.	.	.	/	/
COc1ccc(-n2ncc(Cl)c(Cl)c2=O)cc1	.	.	95	.	.	118	57
COc1ccc(C=C(c2nc3ccccc3s2)c2nc3ccccc3s2)cc1O	.	.	29.4	.	.	58.2	.
CCOC(=O)C1=C(C)N=C2SC(C(=O)OC)=CC(=O)N2C1c1ccc(OC)cc1 (stereo not drawn)	.	.	46	.	.	.	.
Cc1cc([N+](=O)[O-])ccc1NC(=O)c1ccco1	.	.	.	.	.	/	/
Cc1cc(NC(=O)CCCS(=O)(=O)c2nc(-c3cccs3)cc(C(F)(F)F)n2)no1	.	.	39.9	.	.	110.8	44.8
COc1ccc(-c2cnnn2-c2ccc(N)cc2)cc1OC	.	.	.	.	.	/	/
O=[N+]([O-])c1ccc(Sc2cccc[n+]2[O-])c2nonc12	.	.	91	.	.	114	.
COC(=O)c1ccc(NC(C)=O)o1	.	/	.	.	.	/	/
CCCCC(=O)O[C@]1(C(=O)CO)CC[C@H]2[C@@H]3CCC4=CC(=O)CC[C@]4(C)[C@H]3[C@@H](O)C[C@@]21C	.	.	.	.	.	/	/
c1nc2n(n1)C1=C(CCCC1)C1(CCCCC1)N2	.	.	.	.	.	/	/
CC(C)OC(=O)CSc1nnc(-c2ccccn2)n1N	.	.	.	.	.	/	/
CCCCC(CC)c1nnc(NC(=O)c2cccs2)s1 (stereo not drawn)	.	.	29	.	.	.	.
SMILES	S1P4 agonist	S1P3 antag	S1P4 antag	PERK inh	Calpain2 inh	S1P4 antag cf	S1P1 antag
O=C1/C(=C/c2ccncc2)CCc2ccccc21	.	.	.	.	.	/	/
Cc1ccc(C)c(-n2c(-c3ccc(Br)cc3)csc2=NC(=O)c2ccccc2F)c1	.	.	.	.	.	/	/
CN(C(=O)C(Cl)Cl)c1ccc(OC(=O)c2ccco2)cc1	.	.	33	.	.	34	.
CCc1ccc2c(c1)/C(=C/C(=O)c1cccs1)C(=O)N2	.	/	66	.	.	109	78
CCC(=O)NC(C)C(c1cccs1)N1CCN(c2ccccc2)CC1 (stereo not drawn)	.	.	.	.	.	/	/
CCOc1ccc(C(C)=O)cc1N1C(=O)C2C3C=CC(O3)C2C1=O (stereo not drawn)	.	.	53	.	.	.	.
COC(=O)c1cc(=O)n(Cc2ccco2)c(=Nc2ccc(F)c(Cl)c2)s1	.	.	34.0	.	.	102.4	60.2
Cc1ccccc1NC(=O)Nc1cc(S(N)(=O)=O)ccc1C	.	/	.	.	.	/	/
COc1ccc(CS(=O)(=O)/C(Cl)=C(/Cl)C(=O)Nc2ccc(OC)nc2)cc1	.	/	79.9	.	.	119.0	85.0
CCOC(=O)c1cccc(NC(=O)c2ccc(N(C)C)cc2)c1	.	.	.	.	.	/	/
COc1ccc(-c2[nH]ncc2CN(C)CC2CCCCO2)cc1F (stereo not drawn)	.	.	.	.	.	/	/
Cc1cccc(Cn2c(=O)n(CCCC(=O)NCc3ccco3)c(=O)c3ccccc32)c1	.	.	.	.	.	/	/
CC1(C)O[C@@H]2C[C@H]3[C@@H]4C[C@H](F)C5=CC(=O)CC[C@]5(C)[C@H]4[C@@H](O)C[C@]3(C)[C@]2(C(=O)CO)O1	.	.	59	.	.	.	.
O=[N+]([O-])c1cc(Cl)c(O)c2ncccc12	.	.	31	.	.	62	55
CCNc1nc(NC(C)C)nc(N(C)C#N)n1	.	.	.	.	.	/	/
O=C(/C=C/c1ccccc1)NC1CCCc2ccccc21 (stereo not drawn)	.	.	53.7	.	.	53.6	.
CC(=O)Nc1cccc(C(=O)/C=C/c2ccc(C)cc2)c1	.	.	45	.	.	55	.
O=C(Nc1ccccc1)c1sccc1Oc1ccc([N+](=O)[O-])cc1F	.	.	.	.	.	/	/
O=C(NC1CCCC1)C(c1ccncc1)N(Cc1ccco1)C(=O)c1ccc(-c2ccccc2)[nH]1 (stereo not drawn)	.	.	46.8	.	.	.	.
NC(=S)NC(=O)/C=C/c1ccccc1	.	.	.	.	.	/	/
CCN(C(=O)CSc1nnc(-c2cccs2)o1)C1CCS(=O)(=O)C1 (stereo not drawn)	.	.	.	.	.	/	/
CC(=O)c1c(C)[nH]c(C(=O)OCc2ccccc2)c1C	.	.	.	.	.	/	/
CN(C)c1ccc(C(=O)NC2CCCc3ccccc32)cc1 (stereo not drawn)	.	.	48.4	.	.	56.2	.
Cc1nccn1CCCN1C(=O)OC2(CCCCC2)C1(C)O (stereo not drawn)	.	.	31.9	.	.	.	.
O=C(Nc1ccnc(-c2ccncc2)n1)C1CC1	.	.	.	.	.	/	/
CC(=O)n1cc(N(C(=O)CCl)c2ccc(Cl)cc2)c2ccccc21	.	.	60.3	.	.	114.7	41.2
COc1cc(/C=N\Nc2nc3ccccc3[nH]2)cc(OC)c1OC	.	/	.	.	.	/	/
C=C1C(=O)C=C2CN(C(=O)c3ccccc3)[C@@](Cc3ccc(F)cc3)(C(=O)OC)[C@@H]12	.	.	60.1	.	.	119.0	143.3
O=C(Nc1nc(=O)c2ccccc2s1)c1ccccc1	.	/	36.3	.	.	.	.
